Sampled rows, rich in hits. Any-hit rate of the full collection: about 5.9%.
TrxR1 substrate: is turned over as a substrate by rat TrxR1; purified TrxR1 substrate turnover, NADPH consumption readout; Potency, µM (titrated, usually from 114 µM), for inactives: at the top dose activity change, negative = substrate turnover; actives 0.01% (n = 390,000); O89049; note: potency is the fitted concentration of half-maximal effect; nearly all actives have a fitted effect of over 50% in size
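Rat TrxR1, dispensed at 90 nM, was prereduced with 400 uM NADPH (final) for 5 min at ~22 deg C, then incubated with compound 15 min before 400 uM selenite. A first-read NADPH fluorescence drop versus no-compound background flagged substrates.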
Coupling enz: counter-screen for Giardia aldolase inhibitors: coupling enzyme system. coupling enzyme system counterscreen, AmpLite Red fluorescence. activity change, negative = inhibition, % at 58.2 µM, hits read low. actives 0.67% (n = 290,000); in the data active = activity change below about -30%
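Coupling enzymes only (glyceraldehyde-3-phosphate) + compound, at 57.5 uM final, 10 min RT; add substrate/coupling/AmpLite Red mix, 20 min RT; fluorescence ex 525/em 598 nm. Actives flag coupling-system interference.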
VP16 counter: Gal4-VP16 reporter inhibition counter-screen; actives 3.5% (n = 310,000); Drosophila S2 Gal4-VP16 UAS-luciferase, luminescence, 20 h; Potency, µM (highest dose often 53.6 µM), without a hit: top-dose activity, negative = inhibition, most hits filed as inhibitors;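 note: Gal4-VP16 expression switched on by copper sulfate through the metallothionein promoter; potency is the fitted concentration of half-maximal effect; nearly all actives have a fitted effect of over 50% in size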
TrxR1 inh: blocks rat thioredoxin reductase 1 | O89049 | recombinant rTrxR1, NADPH fluorescence consumption, selenite substrate | Potency, µM (titrated, usually from 114 µM), for inactives: at the top dose activity change, negative = inhibition, most hits filed as inhibitors | actives 1% (n = 390,000) | AID 588453; note: potency is the fitted concentration of half-maximal effect; nearly all actives have a fitted effect of over 65% in size
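Rat TrxR1 (90 nM in the dispensed reagent) was pre-reduced with 400 uM NADPH for 5 min at room temperature, then incubated with compound for 15 min. After 400 uM selenite was added, NADPH fluorescence (Ex 340/Em 450 nm) was followed for 8 min.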
GALK inhibitor: blocks human galactokinase activity; AID 1868; P51570; actives 0.007% (n = 270,000); Purified GALK, Kinase-Glo residual ATP luminescence; Potency, µM (top dose mostly 57.5 µM), for inactives: at the top dose activity change, negative = inhibition, hits mostly inhibitors; note: potency is the fitted concentration of half-maximal effect
Target sequence (P51570 whole entry, looked up): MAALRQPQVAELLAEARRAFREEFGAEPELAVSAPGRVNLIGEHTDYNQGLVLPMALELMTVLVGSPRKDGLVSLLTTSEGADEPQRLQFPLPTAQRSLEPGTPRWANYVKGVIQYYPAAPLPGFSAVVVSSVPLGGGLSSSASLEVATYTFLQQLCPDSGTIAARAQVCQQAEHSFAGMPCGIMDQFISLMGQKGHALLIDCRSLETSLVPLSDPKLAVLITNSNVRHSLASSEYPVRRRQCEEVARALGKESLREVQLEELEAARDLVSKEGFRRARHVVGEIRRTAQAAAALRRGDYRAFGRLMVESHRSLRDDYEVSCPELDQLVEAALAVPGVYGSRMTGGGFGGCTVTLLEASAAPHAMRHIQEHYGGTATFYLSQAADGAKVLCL
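Human GALK (5 nM) with 35 uM ATP and 100 uM galactose in 20 mM HEPES pH 8.0, 5 mM MgCl2, 60 mM NaCl, 1 mM DTT, 0.01% BSA. After 1 h at room temperature, leftover ATP was read by Kinase-Glo Plus luminescence.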
RORgamma inh: blocks mouse ROR gamma transcriptional activity | Drosophila S2 Gal4-RORgamma UAS-luciferase reporter, 20 h | Potency, µM (top dose mostly 53.6 µM), for inactives: at the top dose activity change, negative = inhibition, usual class: inhibitors | actives 5.4% (n = 310,000) | AID 2551; note: potency is the fitted concentration of half-maximal effect; nearly all actives have a fitted effect of over 60% in size
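Luciferase reporter read in Schneider cells carrying Gal4-RORγ (mouse) and UAS-Photinus luciferase; cells given compound 1 h before 700 uM copper sulfate induction, then incubated 20 h at ambient temperature.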
* hit, by the source's call; ? = inconclusive; · = no result given; [ ] = another dose, or the depositor's remark. Unless noted, calls come from the whole dose curve; as a rule, active = well fitted curve in the direction sought with a large enough effect; inconclusive = small, poorly fitted or top-dose-only effect, or another doubt; inactive = no such curve, though single readings can be large; an effect the other way counts as inactive or inconclusive. % is set by controls: 0 for no effect and ±100 for the full control effect.

SMILES	TrxR1 substrate	Coupling enz	VP16 counter	TrxR1 inh	GALK inhibitor	RORgamma inh
Clc1ccc2c(NCc3ccco3)ncnc2c1	-5%	2	?	-2%[57.1 µM]	0%	?
O=C(Nc1nnc(-c2ccc(Br)cc2)o1)c1ccco1	-12%	·	·	-10%	·	·
CC(C)NC(=O)CCN1C(=O)c2ccccc2Sc2ncccc21	4%	3	1%	24%	·	15%
CCCCC1=CC2=C(c3ccco3)C(=O)C(C)(OC(=O)c3ccc(OC)cc3)C(=O)C2=CN1CC(C)C (configuration not stated)	4%	-22	1%	45µM*	-1%	1%
N#CCc1ccc(NC(=O)c2ccc(S(=O)(=O)N3CCCC3)cc2)cc1	5%	-2	-1%	24%	-2%	?
C=CCn1c(COc2ccccc2)nnc1SC(C)C(=O)N/N=C/c1cc(Cl)ccc1O (configuration not stated)	-3%[57.1 µM]	5	?	4%[57.1 µM]	1%	13µM*
CCCOC(=O)C(C)Sc1n[nH]c(=O)[nH]c1=O (configuration not stated)	4%	-1	2%	11%	-3%	-13%
COc1ccc(/C(C)=N/Nc2nncc3ccccc23)cc1	8%[57.1 µM]	-2	-11%	14%[57.1 µM]	·	?
CCn1c(SCC(=O)c2ccc(C)cc2)nnc1-c1ccoc1C	-5%	-7	16µM*	-23%	2%	?
O=C(O)c1cc(O)c2c(c1)[C@@H]([C@H]1c3cc(C(=O)O)cc(O)c3C(=O)c3c(O[C@@H]4O[C@H](CO)[C@@H](O)[C@H](O)[C@H]4O)cccc31)c1cccc(O[C@@H]3O[C@H](CO)[C@@H](O)[C@H](O)[C@H]3O)c1C2=O	-8%[57.1 µM]	·	·	?	·	·
O=C(/C=C/c1ccc(O)c(O)c1)c1ccc(S(=O)(=O)N2CCCCCC2)cc1	-10%	0	?	-15%	-1%	13µM*
CCN(CC)S(=O)(=O)c1ccc(NC2=NS(=O)(=O)c3ccccc32)cc1	15%	4	-1%	18%	3%	6%
N#CC1=C2SCN(Cc3ccccc3)CN2C(=O)CC1c1ccc2c(c1)OCO2 (configuration not stated)	-3%	-32*	-4%	?	-2%	2%
CCCn1c(SCc2nc3ccccc3s2)n[nH]c1=O	4%	-10	12%	-2%[57.1 µM]	0%	-17%
Oc1cc2ccccc2cc1-c1n[nH]c(=S)o1	7%[57.1 µM]	6	-1%	12%[57.1 µM]	3%	-35%
COc1ccc2oc(-c3ccccc3)c(C(=O)N(C)C)c2c1	41%	0	·	-12%	3%	·
O=C1C2CCCN2C(c2ccc(F)cc2)N1c1nccs1 (configuration not stated)	4%	2	-2%	13%	-1%	?
O=S(=O)(Nc1nc2ccccc2nc1NCc1ccco1)c1ccc(Cl)cc1	-1%	11	11µM*	-29%	0%	-37%
Cc1ccc(-c2csc3nc[nH]c(=S)c23)cc1	-5%[57.1 µM]	-2	0.014µM*	-56%[57.1 µM]	2%	0.025µM*
Cc1ccccc1C(=O)NC(=S)Nc1ccccc1N1CCCC1	-11%	4	-26%[10 µM]	5%	6%	7.1µM*
O=C(NCCc1nc2ccccc2[nH]1)c1cc([N+](=O)[O-])cc([N+](=O)[O-])c1	-12%	3	-17%	-11%	-2%	?
O=C(CCl)N=c1sccn1Cc1ccc(Cl)cc1Cl	1%	1	?	32µM*	1%	?
CCn1ncc(/C=C/C(=O)NCc2cn(C)nc2C)c1C	1%[57.1 µM]	·	0%	-10%[57.1 µM]	-1%	-17%
COc1cc(C(=O)NC(=S)N(CCC#N)Cc2cccnc2)cc(OC)c1OC	-6%[11.4 µM]	·	·	-20%	·	·
CCOC(=O)N1CC=C2C(C#N)=C(N)C(C#N)(C#N)[C@H](c3ccccc3OCC)[C@H]2C1	5%	2	-3%	50µM*	-4%	-17%
SMILES	TrxR1 substrate	Coupling enz	VP16 counter	TrxR1 inh	GALK inhibitor	RORgamma inh
Cc1[nH]nc(-c2ccc(O)cc2O)c1-c1ccc(Cl)cc1	-13%	·	22µM*	-2%	2%	13µM*
CCOC(=O)C1CCN(c2ncnc3c2cnn3-c2ccc(Cl)cc2)CC1	-11%	1	?	-8%	·	1.4µM*
CCN(CCNC(=O)c1cc(C)nn1-c1ccccc1)c1ccccc1	6%	0	-3%	13%	-3%	14%
COc1cc(CNCc2ccccn2)ccc1OCc1ccc(Cl)cc1	4%	2	-19%	-2%	-3%	-17%
Cc1cccc(C(=O)N/N=C/c2cc(Br)c(Br)o2)c1	-7%	1	?	-6%	·	11µM*
Cc1cc(C)n(-c2nc3ccccc3c(=O)n2OCC(C)C)n1	11%[57.1 µM]	0	2%	19%[57.1 µM]	·	?
O=[N+]([O-])c1ccc(NN=Cc2ccccc2O)nc1	10%[57.1 µM]	·	·	16%[57.1 µM]	·	·
CCOC(=O)c1ccc(N=c2sc(C(=O)OC)cc(=O)n2Cc2ccco2)cc1	-12%	-7	8.9µM*	2%[57.1 µM]	-2%	?
CC(c1ccccc1)N1C(=O)NC(NC(=O)C(C)(C)C)(C(F)(F)F)C1=O (configuration not stated)	3%[57.1 µM]	0	-4%	-3%[11.4 µM]	4%	7%
Fc1cccc(NC(=S)Nc2ccc(Br)cc2)c1	18%[57.1 µM]	5	?	-27%[57.1 µM]	2%	?
Cc1nn(C)c(C(=O)Sc2cccc(Cl)c2)c1[N+](=O)[O-]	-9%	0	-4%	2µM*	0%	-9%
Cc1ccc(C(C)C)cc1NC(=O)Nc1ccc([N+](=O)[O-])cc1	-2%[57.1 µM]	-5	13µM*	6%[57.1 µM]	-3%	35µM*
CC(Oc1cc2oc(=O)c3c(c2cc1Cl)CCC3)C(=O)N1C[C@H]2C[C@@H](C1)c1cccc(=O)n1C2 (some centres not stated)	73%	-2	-8%	-1%	·	-14%
COc1cc(O)c2c(c1)O[C@H](c1ccccc1)CC2=O	·	2	-6%	·	·	2%
Cc1onc(-c2ccccc2)c1C(=O)Nc1nnc(N2CCCCCC2)s1	5%	-2	0.35µM*	19%	-2%	?
Oc1ccc(Nc2ncnc3ccccc23)cc1	-11%	1	?	-6%	-5%	39%
O=C(Nc1nccs1)c1ccc(Cl)c(S(=O)(=O)N2CCOCC2)c1	-2%	2	?	-1%	0%	16µM*
CCOC(=O)C1CCN(C(c2ccc(OCC)cc2)c2c(O)cc(C)n(CCOC)c2=O)CC1 (configuration not stated)	-3%[57.1 µM]	·	·	25µM*	·	·
CCCCc1cc(=O)oc2cc(C)c3c(C(C)(C)C)coc3c12	5%	·	·	21%	·	·
Cn1cccc1/C=C1\SC(=S)N(NC(=O)c2ccc(F)cc2)C1=O	-20%	2	16µM*	-7%	-1%	30%
CCc1n[nH]c(=S)n1/N=C/c1ccc(N(CC)CC)cc1	-7%[57.1 µM]	0	6.3µM*	-10%[57.1 µM]	4%	2.8µM*

Bioassay records deposited in PubChem BioAssay by National Center for Advancing Translational Sciences (NCATS).
